# In the supplement of paper PMC10121225:
# Where a name gives a salt, the structure may show the parent alone.
# System: hN + hpA co-culture (H1 iNGN2 human neurons + human primary astrocytes)
# Assay: presynaptic density (SYNAPSIN1 puncta per MAP2 neurite area), Z-score vs DMSO controls; higher = more presynaptic puncta (synapse-promoting)
# Settings: 3 µM; 72 h
# 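Note: immunostained co-cultures imaged by high-content microscopy, Z-score per plate against mean and SD of 0.1% DMSO wells, compounds added on differentiation day 18, analysed day 21.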
row,SMILES,presynaptic density (Z-score)
1,Nc1nc(N)c2nc(-c3cccc(O)c3)c(-c3cccc(O)c3)nc2n1,1.05
2,CNC(=O)c1ccccc1Nc1nc(Nc2ccc(N3CCOCC3)cc2OC)ncc1Cl,0.092
3,Cc1nnc(C(=O)NC(C)(C)c2nc(C(=O)NCc3ccc(F)cc3)c(O)c(=O)n2C)o1 [Raltegravir (MK-0518)],-0.683
4,NC(=O)c1cnc(NC2CCCCC2N)nc1Nc1cccc(-n2nccn2)c1 (centres undefined),-0.728
5,O=C(NOC[C@H](O)CO)c1ccc(F)c(F)c1Nc1ccc(I)cc1F,-0.369
6,Cc1nn(-c2ccccc2)c(C)c1C=NN1CCN(Cc2ccccc2)CC1,-0.2
7,"NC(=O)C1CCCc2c1[nH]c1ccc(Cl)cc21 (centres undefined) [6-Chloro-2,3,4,9-tetrahydro-1H-carbazole-1-carboxamide]",0.159
8,O=C(c1ccc(Nc2nccc(-c3cc4ccccc4s3)n2)cc1)N1CCC(N2CCCC2)CC1,0.27
9,Cc1cccc(-c2nn3c(c2-c2ccnc4ccc(C(N)=O)cc24)CCC3)n1,0.336
10,O=C(NC(Cc1cc(=O)[nH]c2ccccc12)C(=O)O)c1ccc(Cl)cc1 (centres undefined),-0.611
11,COC1CCN(C(=O)c2cc(Cc3n[nH]c(=O)c4ccccc34)ccc2F)CC1,0.144
12,C[C@H]1COC2(CCN(c3nc(=O)c4cc(C(F)(F)F)cc([N+](=O)[O-])c4s3)CC2)O1 (racemic) [BTZ043 Racemate],0.635
13,CC(C)C[C@H](NC(=O)[C@H](Cc1ccccc1)NC(=O)c1cnccn1)B(O)O [Bortezomib (PS-341)],-3.27
14,OC(CC1c2ccccc2-c2cncn21)C1CCCCC1 (centres undefined),0.156
15,CNC(=O)c1cc(Oc2ccc(NC(=O)Nc3cc(C(C)(C)C)nn3-c3ccc4ncccc4c3)c(F)c2)ccn1 [DCC-2036 (Rebastinib)],0.594
16,O=C(Nc1ccccc1)N1CCN(c2nc(-c3ccccc3)ns2)CC1,-0.242
17,O[C@@H](COc1cccc2ncccc12)CN1CCN(C2c3ccccc3[C@@H]3[C@H](c4ccccc42)C3(F)F)CC1 (some centres undefined),-1.51
18,O=C(NNc1nc2cc(F)ccc2n2cccc12)c1cnccn1,-1.29
19,COc1cccc(-c2cc(F)ccc2C2Cc3nc(N)nc(C)c3C(=O)N2)n1 (centres undefined),2.18
20,COc1cc(Nc2c(C#N)cnc3cc(OCCCN4CCN(C)CC4)c(OC)cc23)c(Cl)cc1Cl [Bosutinib (SKI 606)],-1.36

row,SMILES,presynaptic density (Z-score)
1,CCN(CC)CC(=O)Nc1c(C)cccc1C,0.846
2,O=C(NC[C@H]1CN(c2ccc(N3CCOCC3=O)cc2)C(=O)O1)c1ccc(Cl)s1 [Rivaroxaban],-0.11
3,OC[C@H]1O[C@@H](c2ccc(Cl)c(Cc3ccc(O[C@H]4CCOC4)cc3)c2)[C@H](O)[C@@H](O)[C@@H]1O,-0.331
4,O=C(O)c1ccc(Nc2ncc3c(n2)-c2ccc(Cl)cc2C(c2c(F)cccc2F)=NC3)cc1,-0.286
5,Oc1nc(-c2ccc(C(F)(F)F)cc2)nc2c1CSCC2,0.167
6,CCCSc1nc(N[C@@H]2C[C@H]2c2ccc(F)c(F)c2)c2nnn([C@@H]3C[C@H](OCCO)[C@@H](O)[C@H]3O)c2n1 [Ticagrelor],-0.848
7,CC(C)CCN1c2nc(Nc3cc(F)c(O)c(F)c3)ncc2N(C)C(=O)C1C (centres undefined),2.11
8,Oc1cc(O)cc(/C=C/c2ccc(O)c(O)c2)c1 [Piceatannol],-0.0151
9,C1=N/C2=N/c3ccc(OCCN4CCCC4)c(c3)COC/C=C/COCc3cccc(c3)C(=C1)N2 [Pacritinib (SB1518)],-1.08
10,CC(C)NCC(O)COc1ccc(COCCOC(C)C)cc1 (racemic),-0.749
11,C=CCn1c(=O)c2cnc(Nc3ccc(N4CCN(C)CC4)cc3)nc2n1-c1cccc(C(C)(C)O)n1,1.16
12,CCN(CC)CCCC(C)Nc1nc(C)cc(Nc2ccc3nc(C)cc(N)c3c2)n1 (centres undefined),-0.607
13,CCc1c2c(nc3ccc(OC(=O)N4CCC(N5CCCCC5)CC4)cc13)-c1cc3c(c(=O)n1C2)COC(=O)[C@]3(O)CC [Irinotecan],-0.725
14,C[C@]1(O)C[C@@H](c2nc(-c3ccc4ccc(-c5ccccc5)nc4c3)c3c(N)nccn32)C1 [OSI-906 (Linsitinib)],0.349
15,CC(C)N(CCCNC(=O)Nc1ccc(C(C)(C)C)cc1)C[C@H]1O[C@@H](n2cc(Br)c3c(N)ncnc32)[C@H](O)[C@@H]1O,-0.407
16,COc1cccc2c1C(=O)c1c(O)c3c(c(O)c1C2=O)C[C@@](O)(C(C)=O)C[C@@H]3O[C@H]1C[C@H](N)[C@H](O)[C@H](C)O1 [Daunorubicin HCl],0.0215
17,CN(C)C(=O)[C@H](O)[C@H](Cc1ccccc1)NC(=O)c1cc2cc(Cl)ccc2[nH]1,-0.264
18,CC[C@H](C)C(=O)O[C@H]1C[C@@H](C)C=C2C=C[C@H](C)[C@H](CC[C@@H]3C[C@@H](O)CC(=O)O3)[C@H]21,1.56
19,Cn1cnc2c(F)c(Nc3ccc(Br)cc3Cl)c(C(=O)NOCCO)cc21,0.953
